# In all, about 2,300 compounds went through this assay and about 1,200 (52%) were called active. The set was probably picked from earlier hits. The list shows a part of the results. Measured potencies and affinities stand elsewhere. A number with no mark means an inactive call. No rule for the calls is given here.
# Test: mammalian cell cytotoxicity, dose response, cytotoxicity control for M. tuberculosis inhibitor project (AID 435019);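 also: 0% = background wells and 100% = vehicle-treated cells; lower values mean fewer viable cells so more cytotoxicity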
# Conditions: cytotoxicity counter-screen; series mostly up to 40 µM; viability: at the top concentration
row,Compound,viability
1,COC(=O)c1ccc(COC(=O)CCc2nc(-c3ccccc3)c(-c3ccccc3)o2)cc1,92.4%
2,Cc1cc(=O)oc2cc(OC(=O)C3CCN(C(=O)c4ccc(F)cc4)CC3)ccc12,93%
3,Cc1ccc(C(=O)N2N=C(CC(C)C)CC2(O)C(F)(F)F)o1 (configuration not stated),97.2%
4,Nc1ccc2c(c1)Cc1ccccc1-2,89.1%
5,CCCC(=O)Nc1sc2c(c1C#N)CCCCC2,88.5%
6,CCOC(=O)CSc1nnc(-c2c[nH]c3ccccc23)o1,96.3%
7,CCOC(=O)Cn1c(C)c(Br)c(=O)c2cccc(C)c21,103%
8,Cc1ccc(/C=C2\SC(N3CCCC3)=NC2=O)cc1,86.4%
9,CN(C)C/C=C/C(=O)Nc1cccc(-c2c[nH]c3ncnc(Oc4ccc(NC(=O)CC(=O)Nc5ccc(F)cc5)cc4F)c23)c1,88.1%
10,CSc1nsc(SCC(=O)N2CCCCC2)n1,99.7%
11,NNC(=S)NCc1ccc2c(c1)OCO2,99%
12,CCOc1ccc(/C=N/OCC(=O)Nc2cc(C)on2)cc1,96.8%
13,Cc1cc(NC(=O)c2noc3c2CCCC3)nn1Cc1ccc(Cl)cc1,84.7%
14,COCCCN=C1NN=C(c2cc(C)n(Cc3ccco3)c2C)CS1,33.4%
15,Cc1ccc(C2=NN(C)c3nc4ccccc4n3C2)cc1,84.9%
16,COc1ccc(OC)c(CN2CCN(C(=O)CNC(=O)c3ccc(C(C)(C)C)cc3)CC2)c1,97%
17,Cc1cc(NC(=O)CCN2C(=O)C3C4C=CC(C4)C3C2=O)ccc1Br (configuration not stated),97.6%
18,COc1ccc(-c2c(C#Cc3ccsc3)c3ccccc3n2C)cc1,89.6%
19,CCOC(=O)c1ccc(NC(=O)C(C)Sc2nc(O)c(-c3ccccc3)c(=O)[nH]2)cc1 (configuration not stated),88.8%
20,O=C(Nc1ccc(C2=NCCN2)cc1)c1ccc(Cl)c(C(=O)Nc2ccc(C3=NCCN3)cc2)c1,97.4%
21,CC(=O)c1sc(NC(=O)c2cc(=O)c3ccccc3o2)nc1C,84.2%
22,C=CCc1cccc(CNc2cnc3ccccc3c2)c1O,88.8%
23,Cc1cc(-c2cc(-c3ccccc3)on2)nc(NC2CCCC2)n1,85.9%
24,Cc1ccsc1/C=N/Nc1ccc(F)cc1F,95.7%

row,Compound,viability
1,Cc1ccc(CNC(=O)c2sc3nc4c(c(C(F)(F)F)c3c2N)CCC4)cc1,94.3%
2,CC(C)(C)c1nc2sc3c(c2c(=O)o1)CCCC3,93.7%
3,COc1ccc(C(=O)C2CCCN(C3CSCCSC3)C2)c(C)c1 (configuration not stated),83.2%
4,CN1C(=O)c2cccc3c(Br)ccc(c23)C1=O,97.7%
5,CN(Cc1ccc(Br)cc1)C(=O)CCN1C(=O)c2cccc([N+](=O)[O-])c2C1=O,86.3%
6,O=C(Nc1ccc(Cl)cc1)N(C1=NCCC1)c1ccc(OC(F)F)cc1,82.3%
7,O=C(c1ccco1)N1CCN(C(=O)C2CC(c3ccc(Cl)c(Cl)c3)=NO2)CC1 (configuration not stated),84.7%
8,c1ccc(-c2nc(N3CCCC3)nc3ccccc23)cc1,92.6%
9,O=c1cc2[nH]c3ccccc3c(=O)n2nc1-c1ccccc1,98.3%
10,CCOC(=O)N/N=C(/C)c1ccc([N+](=O)[O-])o1,84.4%
11,CN1/C(=C\C(=O)COC(=O)c2ccc([N+](=O)[O-])o2)C(C)(C)c2ccccc21,98.5%
12,CCOc1cc(C2NN=C(c3ccc(C)cc3)S2)ccc1O (configuration not stated),82%
13,N#C/C(=C1\CCCN1)c1nc(-c2ccccc2)cs1,82%
14,O=C(Nc1ccc(-n2cccc2)cc1)C1CC1,92.5%
15,Cc1ccc(NC(=O)C2C3/C=C\CCCCC32)cc1C (configuration not stated),96.5%
16,COc1cccc(-n2nnc3c(=O)n(CC(=O)N4CCC(Cc5ccccc5)CC4)cnc32)c1,80.7%
17,Cc1ccc(S(=O)(=O)NCc2ccc(C(=O)NCCCN3CCC(Cc4ccccc4)CC3)cc2)cc1,94.2%
18,CCCCCCSc1nsc(NC(=O)CC(C)C)n1,85%
19,Cc1c(OCc2ccccc2)c(=O)ccn1Cc1ccc(Cl)cc1,87.7%
20,CC(=O)N1C(Nc2ccc(Cl)cc2)CCN1c1ccccc1 (configuration not stated),102%
21,Nc1ccc2c(c1)oc1ccccc12,87.4%
22,Cc1ccc(-n2[nH]c(C)c(C=Nc3ccc(S(=O)(=O)Nc4nccs4)cc3)c2=O)c(C)c1,88.1%
23,Cc1ccccc1C(=O)Nc1ccc(N(C)C)c2ccccc12,95.2%
24,N/C(=N\OC(=O)Nc1ccc(Cl)c(Cl)c1)c1ncc(C(F)(F)F)cc1Cl,92.2%

row,Compound,viability
1,CC(C)C(=O)N1CCC2(CC1)Oc1ccc(Cl)cc1C(=O)C21CC(c2ccccc2)=NO1 (configuration not stated),83.4%
2,COc1ccc(C(=O)OCC(=O)c2ccc(Br)s2)c(OC)c1,94.2%
3,CCOC(=O)C1CCCc2c1[nH]c1c(C(N)=O)cccc21 (configuration not stated),92.2%
4,O=C(OCc1ccccc1F)c1cnc(Cl)c(Cl)c1,94.4%
5,COc1ccccc1C1=NOC(COC(=O)c2ccc([N+](=O)[O-])cc2)C1 (configuration not stated),97.8%
6,O=C(OCc1ccc([N+](=O)[O-])cc1)c1cc2ccccc2oc1=O,103%
7,CCCCS/C(N)=N/N=C/c1cc(C)ccc1O,85.3%
8,Nc1ccc(Oc2ccc(F)cc2)nc1,100%
9,CCOC(=O)c1cc(-c2cccc([N+](=O)[O-])c2)on1,96.6%
10,CNC(=S)Nc1ccc(N2CCN(c3ccc(C(F)(F)F)cn3)CC2)nc1,92.3%
11,CCCCCCC#Cc1ccc2c(c1)COc1c3ccccc3nn1-2,83.6%
12,COc1cc(N)c(Cl)cc1C(=O)N[C@H]1CCN(CCCOc2ccc(F)cc2)C[C@H]1OC,95%
13,O=C(NC1CCCCCC1)c1ccccc1-c1ccccc1,83.2%
14,N#CC(C(=O)Nc1ccccc1)=C1Nc2ccccc2N1,80.9%
15,Cc1ccccc1C(=O)Nc1ccccc1C(=O)NCC(C)C,90.5%
16,CSc1nc2nc3c(c(=O)n2[nH]1)CCCC3,96.8%
17,c1ccc(CCNc2ncnc3c2cnn3-c2ccccc2)cc1,84.7%
18,CCSc1ncc(/C=N/Nc2ccccc2)n1C,84.5%
19,CN1/C(=C\C(=O)C[n+]2ccc(C(=O)c3ccccc3)cc2)C(C)(C)c2ccccc21,96.7%
20,CCOC(=O)c1ccc2c(c1)C(=O)N(C1CCCCC1)C2=O,92.8%
21,CCCN(CC1CC1)C(=O)COC(=O)c1ccc2c(c1)C(=O)N(c1ccc(OCC)cc1)C2=O,94.9%
22,CN(C)C=Nc1ccc2nn(-c3ccccc3)nc2c1,93.2%
23,COC(=O)CSc1[nH]c2ccc(Br)cc2c1[N+](=O)[O-],93.3%
24,CCOC(=O)c1csc(-c2snnc2C)n1,95.6%

# From PubChem BioAssay AID435019 (Southern Research Specialized Biocontainment Screening …, 2010)
